Compounds with a hit are over-represented: about 2.4% of the library has one in this group of screens.
Epigenetic reg = regulators of epigenetic silencing causing reporter derepression in mouse cells; Potency, µM (doses to about 53.9 µM), for the others: top-dose GFP activation, actives largely listed as activators; AID 1865; 280,000 tested, 0.2% active; murine LDR cells, GFP reporter derepression, 30 h; further: % of control where 0% means no effect; nearly all actives have a fitted effect of over 60% in size
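In this reporter-derepression format, murine cells bearing a silenced integrated CMV-GFP locus incubate with test compound (30 h, 37 C), then are washed and imaged; fluorescent objects of 20–120 um count as induced cells.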
Nrf2 activator = Nrf2 pathway activation. AREc32 ARE-luciferase reporter (MCF7-derived line), luminescence, 24 h. Potency, µM (doses to about 46.1 µM), inactives show at the top dose activation, usual class: activators. 410,000 tested, 0.31% active. AID 624171; further: % of control where 0% means no effect; nearly all actives have a fitted effect of over 65% in size
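Luciferase luminescence (Steady-Glo, 30 min at room temperature) served as the read-out of ARE activation in AREc32 cells treated with compounds for 24 hr at 37 deg C.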
PINK1 expr mod = PINK1 expression modulation | PINK1 immunofluorescence, high-content cytometry, 24 h | Potency, µM (doses to about 76.6 µM), without a hit: at the highest dose activation (PINK1 increase), actives largely listed as activators | 410,000 tested, 0.2% active; active means well fitted activation curve with a large enough effect; inconclusive means small, poorly fitted or top-dose-only effect; cell line not stated here; further: % of control where 0% means no effect; nearly all actives have a fitted effect of over 65% in size
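Readout is PINK1 immunofluorescence, quantified alongside mitochondrial, cell and nuclear markers by laser-scanning microplate cytometry. Cells from a stable line were exposed to compound titrations (5 concentrations) for 24 hours, with CCCP controls.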
Nrf2 block = Nrf2 pathway inhibition. A549 ARE-Fluc reporter, luciferase luminescence, 18-24 h. Potency, µM (doses to about 46 µM), for inactives: at the top dose activity change, negative = inhibition, actives largely listed as inhibitors. 360,000 tested, 2.1% active. AID 504444; further: on the % scale 0 is the no-effect control and ±100 the full control effect; nearly all actives have a fitted effect of over 60% in size
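Concentration-response testing used A549 ARE_Fluc cells at 5000 cells/well. Following an 18-24 h compound incubation, viability was read by fluorescence (Ex 405/Em 525) and luciferase output by luminescence.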
A549 tox = kills or reduces viability of A549 cells in Nrf2 counter-screen; A549 ARE-Fluc cells, CellTiter-Fluor viability, 18-24 h; Potency, µM (doses to about 46 µM), inactives show at the top dose activity change, negative = cytotoxicity, usual class: inhibitors; 390,000 tested, 0.16% active; AID 504648; further: on the % scale 0 is the no-effect control and ±100 the full control effect
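A549 ARE_Fluc cells in 5% FBS OPTI-MEM were exposed to compounds in concentration-response for 18-24 h at 37 deg C. Viability was read by CellTiter-Fluor fluorescence (Ex 405/Em 525) after 30 min, before the luciferase read.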
* = called active by the depositor; ? = inconclusive; . = no result given; [ ] = dose if it differs, or a comment. Unless noted, the call rests on the fitted dose curve; in most records, active means well fitted curve in the direction sought with a large enough effect; inconclusive means small, poorly fitted or top-dose-only effect, or another doubt; inactive means no such curve, though single readings can be large; an effect the other way counts as inactive or inconclusive. Potency means the concentration at half of the fitted maximal effect.

SMILES	Epigenetic reg	Nrf2 activator	PINK1 expr mod	Nrf2 block	A549 tox
CC(=O)N1c2ccc(S(=O)(=O)N3CCC(C(=O)N4CC(C)CC(C)C4)CC3)cc2CC1C (configuration not stated)	.	0%	3%	1%	2%
O=C(Nc1nnc(CSCc2ccc(F)cc2)s1)c1cccc([N+](=O)[O-])c1	0%	4%	?	18µM*	?
COc1ccc(NC(=O)c2oc3ccccc3c2NC(=O)c2cc3ccccc3o2)cc1	-3%	1%	2%	4%	3%
O=c1[nH]c(SCc2ccccc2)ncc1S(=O)(=O)c1ccccc1	.	.	0%	4%	-2%
CCCNC(=S)N1CCN(C(c2ccccc2)c2ccccc2)CC1	-1%	0%	2%	-6%	-2%
O=C(Cn1cc(C(=O)c2ccncc2)c(=O)c2cc(F)ccc21)Nc1ccc(Cl)cc1	6%	1%	1%	.	1%
Cc1sc(-n2cccc2)c(C(C)NC(=O)Nc2cccc(C(F)(F)F)c2)c1C (configuration not stated)	1%	9%	?	?	-19%
O=C(Cc1ccc([N+](=O)[O-])cc1)NCC1CCCO1 (configuration not stated)	-1%	0%	-2%	10%	4%
CCOC(=O)c1ccc(N2C(=O)c3n[nH]c(-c4ccco4)c3C2c2ccc(OCC)cc2)cc1 (configuration not stated)	8%	-4%	?	18µM*	?
CCOc1ccccc1C1N=C(c2ccc(OC)cc2)CC(c2ccccc2O)N1 (configuration not stated)	?	16µM*	1%	?	-10%
O=C(COc1ccccc1Cl)N(Cc1ccco1)Cc1ccco1	3%	13%	0%	3%	13%
Cc1cc(CNC(=O)CCN2Cc3cc(Cl)ccc3OC(C)C2)nn1C (configuration not stated)	.	.	0%	.	.
CCCCN1/C(=C/c2ccc3ccccc3[n+]2CC)Sc2ccccc21	3.2µM*	0%[9.22 µM]	11µM*	?	?
CC(=O)N1c2ccc(S(=O)(=O)N3CCOCC3)cc2CC1C (configuration not stated)	.	-1%	1%	12%	0%
O=C(Nc1cccc(C(F)(F)F)c1)C1CCN(S(=O)(=O)c2ccc(N3CCCC3=O)cc2)CC1	.	0%	4%	13µM*	?
CCOC(=O)c1cccc(NC(=O)c2ccc(N(C)C)cc2)c1	0%	-1%	-1%	16µM*	-6%
CN(C)c1cc(N2CCOCC2)nc(C#N)n1	.	.	2%	.	.
N#Cc1c2c(c(Cl)n3c1nc1ccccc13)CCCC2	.	.	1%	.	.
CC(C)(C)OC(=O)NCCCCCNC(=O)c1nc[nH]c1C(=O)NCC(=O)OCc1ccccc1	.	-1%	-1%	-28%	-26%
COc1ccc(C2Nc3ccccc3C(=O)N2Cc2ccco2)cc1COc1ccccc1 (configuration not stated)	.	.	.	-14%	-3%
Cc1ccc(NS(=O)(=O)c2ccc(Cl)cc2)cc1C	.	.	.	-20%	14%
COc1ccc(CNCc2ccc(C)cc2)c(OC)c1	.	0%	-1%	1%	12%
O=[N+]([O-])c1ccc(-c2ccc(S(=O)(=O)NCCN3CCCC3)cc2)cc1	-4%	5%	0%	16µM*	-5%
O=C(NCC(=O)N1CCN(Cc2ccccc2)CC1)c1ccc(Cl)cc1	.	0%	0%	29µM*	-16%
N#C/C(=C\c1cccc([N+](=O)[O-])c1)c1ccccn1	-1%	3.5µM*	3%	-13%	0%
SMILES	Epigenetic reg	Nrf2 activator	PINK1 expr mod	Nrf2 block	A549 tox
COc1ccccc1-c1noc(CSc2nnc(Cc3ccccc3)n2-c2ccc(C)c(C)c2)n1	-2%	-3%	-1%	23µM*	?
CCn1c(/C=C/c2c(C)n(CC)c3ccccc23)nc2ccccc2c1=O	-1%	-1%	18µM*	5%	-4%
Oc1ccc(N2CCN(c3ncnc4sc(-c5ccccc5)cc34)CC2)cc1	-2%	11%	0%	21µM*	-16%
COC(c1ccc2c(c1)CN(C(=O)Cn1nc(C)c3ccccc3c1=O)CCO2)C1CCCCC1 (configuration not stated)	.	.	1%	.	.
Cc1cc(NS(=O)(=O)c2cn(C)c(C)n2)ccc1Br	3%	0%	-5%	.	-6%
CC(=O)N1c2ccc(S(=O)(=O)N3CCC(C(=O)Nc4ccccn4)CC3)cc2CC1C (configuration not stated)	.	-1%	2%	18µM*	-6%
O=C(CCN=C1NS(=O)(=O)c2ccccc21)NCc1ccccc1F	.	1%	0%	17%	-2%
O=S(=O)(NCC1CN(S(=O)(=O)c2c(F)cccc2F)C1)c1ccc2c(c1)OCCO2	.	2%	1%	12µM*	-12%
Cc1cc(C(=O)COc2cccnc2[N+](=O)[O-])c(C)n1-c1ccccc1	1%	-2%	1%	2.9µM*	-10%
O=c1oc2ccc(Cl)cc2cc1-c1nc(-c2cccs2)no1	-3%	1%	0%	1%	7%
COc1cccc(C2c3c(ncn(-c4ccccc4SC)c3=N)Oc3ccc4ccccc4c32)c1 (configuration not stated)	.	.	.	4%	-5%
CCn1c2ccccc2c2cc(NC(=O)c3ccco3)ccc21	-1%	2%	-1%[38.3 µM]	21µM*	-18%
Cn1c(=O)c2c(SCC(=O)Nc3ccc4c(c3)OCCO4)nc(CC(C)(C)C)nc2n(C)c1=O	-1%	0%	-1%	7.3µM*	?
Cc1ccccc1CN1CCN(CC(=O)NCCCN2CCN(c3ccc(F)cc3)CC2)C1=O	-1%	14%	-4%	12µM*	0%
N#Cc1ccccc1S(=O)(=O)N1CCN(S(=O)(=O)c2ccc3c(c2)OCCO3)CC1	.	.	.	18%	8%
Cc1ccc2c(c1)CN(CCNC(=O)c1cccc(Cn3cccn3)c1)CC(C)O2 (configuration not stated)	.	.	-1%	.	.
O=C(/C=C/c1ccccc1)NC(NC(=S)Nc1cccc(Cl)c1)C(Cl)(Cl)Cl (configuration not stated)	-1%	3%	?	7.3µM*	?
Cc1ccccc1N=C/C=C1/C=C(c2ccccc2)OC(C)(C)O1	22µM*	12%	-6%[38.3 µM]	-5%	-9%
CN(c1ccc(F)cc1)S(=O)(=O)c1ccc(Cl)c(C(=O)Nc2ccncc2)c1	.	10%	1%	18µM*	-8%
O=C(Nc1nc2ccccc2n1Cc1ccccc1)c1ccco1	1%	0%	13%	16µM*	-14%

Screening results from PubChem BioAssay.
